The source made the active and inactive calls. Rule as the data show it, unless noted: active = inhibition above about 80%; inactive = the rest.
Key:
[1] = LFS_MB_P medulloblastoma growth inhibition, cell-based, chromothripsis tumors, cisplatin or BGB combos (AID 1671449); settings: LFS_MB_P medulloblastoma cells;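 also: cells exposed for 96 hours; 0% = vehicle DMSO and 100% = killing by high DMSO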
[2] = HDN33 neuroblastoma growth inhibition, cell-based, chromothripsis tumors, cisplatin or BGB combos (AID 1671450); settings: HDN33 neuroblastoma cells, stronger effect = higher value;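 also: cells exposed to compound for four days; 0% = vehicle DMSO and 100% = cell killing by high DMSO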
[3] = ICB984 medulloblastoma cell growth inhibition, synergistic combos for chromothripsis tumors, cisplatin or BGB combos (AID 1671451; call rule not given here;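 also: cells exposed for 96 hours before readout; 0% = vehicle DMSO and 100% = killing by high DMSO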); settings: ICB984 medulloblastoma cells, drug combinations, stronger effect = higher value
[4] = LFS_MB_1R medulloblastoma cell growth inhibition, synergistic combos for chromothripsis tumors, cisplatin or BGB combos (AID 1671452); settings: LFS_MB_1R medulloblastoma cells, stronger effect = higher value;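 also: cells exposed for 96 hours before readout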
[5] = HTB85 osteosarcoma cell growth inhibition, synergistic combos for chromothripsis tumors, BGB or cisplatin IC20 combos (AID 1671453); settings: HTB85 osteosarcoma cells, drug combinations, stronger effect = higher value;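 also: cells exposed for 96 hours before readout; 0% = vehicle DMSO and 100% = high DMSO killing control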
[6] = CRL2098 osteosarcoma cell growth inhibition, synergistic combos for chromothripsis tumors, BGB or cisplatin IC20 combos (AID 1671454); settings: CRL2098 osteosarcoma cells, drug combinations, stronger effect = higher value;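 also: cells exposed for 96 h before readout; 0% = vehicle DMSO and 100% = killing by high DMSO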
[7] = HD-MB03 medulloblastoma cell growth inhibition, synergistic combos for chromothripsis tumors, BGB or cisplatin IC20 combos (AID 1671455; in the data active = inhibition above about 83%;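 also: 0% = vehicle DMSO and 100% = high DMSO as cytotoxic control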); settings: HD-MB03 medulloblastoma cells, stronger effect = higher value
[8] = UWB1.289 ovarian carcinoma cell growth inhibition, synergistic combos for chromothripsis tumors, BGB or cisplatin combos (AID 1671456); settings: UWB1.289 ovarian carcinoma cells, stronger effect = higher value;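 also: cells exposed to compound for four days; 0% = vehicle DMSO and 100% = killing by high DMSO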
[9] = LFS_MB_2R medulloblastoma cell growth inhibition, synergistic combos for chromothripsis tumors, cisplatin combos (AID 1671457); settings: LFS_MB_2R medulloblastoma cells, stronger effect = higher value;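 also: cells exposed to compound for four days before readout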
[10] = MDA-MB-436 breast carcinoma cell growth inhibition, synergistic combos for chromothripsis tumors, BGB or cisplatin combos (AID 1671458; call rule not given here;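 also: cells exposed for 96 hours; 0% = vehicle DMSO and 100% = killing by high DMSO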); settings: MDA-MB-436 breast carcinoma growth inhibition, drug combinations, stronger effect = higher value
[11] = UWB1.289_BRCA1 ovarian cancer growth, cell-based, BGB or cisplatin combinations (AID 1671459); settings: UWB1.289 BRCA1 ovarian carcinoma, drug combinations, stronger effect = higher value
[12] = human astrocyte viability loss, single and combined drugs, cytotoxicity control for chromothriptic childhood tumor combination screen, cell-based, BGB or cisplatin IC20 combos (AID 1671460); settings: Human astrocytes, drug combinations, stronger effect = higher value;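 also: cells exposed to compounds for 96 hours before viability readout; 0% = vehicle and 100% = killing control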
[13] = growth inhibition of BT084 medulloblastoma cells, cell-based, ICGC_MB145, cisplatin and BGB IC40 combos (AID 1671461); settings: drug combinations, stronger effect = higher value;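 also: cells exposed to drugs for 96 hours; 0% = vehicle DMSO and 100% = high DMSO full killing control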
[14] = growth inhibition of RCMB18 medulloblastoma cells, cell-based, cisplatin and BGB IC40 combos (AID 1671462); settings: stronger effect = higher value;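 also: cells exposed to compound for four days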
[15] = growth inhibition of CRL1545 osteosarcoma cells, cell-based, cisplatin and BGB IC20 combos (AID 1671464); settings: stronger effect = higher value;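 also: cells exposed to compound for 96 hours before readout; 0% = vehicle DMSO and 100% = high DMSO killing control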
[16] = at 0.5 µM, stronger effect = higher value
[17] = measured here: combination with BGB IC20, at 0.005 µM
[18] = measured here: combination with BGB IC40, at 0.005 µM
[19] = measured here: combination with BGB IC40, at 0.05 µM
[20] = measured here: combination with cisplatin, at 0.5 µM, stronger effect = higher value
[21] = measured here: combination with cisplatin, at 5 µM, stronger effect = higher value
[22] = measured here: with BGB IC20 combination, at 0.5 µM
[23] = measured here: with cisplatin IC20 combination, at 0.5 µM
[24] = measured here: 5 uM single agent, at 5 µM
[25] = measured here: combination with cisplatin, at 0.5 µM
[26] = measured here: combination with cisplatin, at 5 µM
[27] = measured here: with BGB IC20, at 0.5 µM
[28] = measured here: with BGB IC20, at 5 µM
[29] = measured here: with cisplatin IC20, at 0.5 µM
[30] = measured here: with cisplatin IC20, at 5 µM
[31] = measured here: combination with BGB at IC20, at 0.5 µM
[32] = measured here: combination with cisplatin at IC20, at 0.5 µM
[33] = measured here: combo with BGB at IC20, at 0.5 µM
[34] = measured here: combo with cisplatin at IC20, at 0.5 µM
[35] = measured here: inhibition with BGB combination, at 0.05 µM
[36] = measured here: inhibition with cisplatin combination, at 0.05 µM
[37] = measured here: BGB combination, at 0.5 µM
[38] = measured here: BGB combination, at 5 µM
[39] = measured here: cisplatin combination, at 0.5 µM
[40] = measured here: cisplatin combination, at 5 µM
[41] = BGB combination, concentration series, at 5 µM
[42] = cisplatin combination, concentration series, at 5 µM
[43] = measured here: combo with BGB IC20, at 0.5 µM
[44] = measured here: combo with cisplatin IC20, at 0.5 µM
[45] = cisplatin combination, at 0.5 µM
[46] = measured here: BGB IC40 combination 0.05 uM, at 0.05 µM
[47] = measured here: BGB IC40 combination, at 0.05 µM

SMILES: O=C(CCSc1nc2ccccc2c(=O)[nH]1)NC1CCC(c2nnc(-c3ccccc3)o2)CC1 (stereo unspecified)
- inhibition [1, 16]: -18.8% (inactive)
- inhibition [1, 17]: -14.4%
- inhibition [1, 18]: -25.3%
- inhibition [1, 19]: -55.5%
- inhibition [1, 20]: -16.2%
- inhibition [1, 21]: -49.7%
- inhibition ([2]; BGB combo, at 5 µM): 11.8%
- inhibition ([2]; at 0.5 µM): 16.1% (inactive)
- inhibition ([2]; cisplatin combo, at 5 µM): 29.6%
- inhibition [2, 22]: 8.27%
- inhibition [2, 23]: 21.3%
- inhibition ([2]; single agent, at 5 µM): 32.4%
- inhibition ([3]; BGB IC20 combo, at 0.005 µM): -2.22%
- inhibition ([3]; BGB IC40 combo, at 0.005 µM): -49.4%
- inhibition ([3]; BGB IC40 combo, at 0.05 µM): -27.2%
- inhibition ([3]; at 0.5 µM): -25.5% (inactive)
- inhibition ([3]; cisplatin combo, at 0.05 µM): -31.8%
- inhibition ([3]; cisplatin combo, at 0.5 µM): -22.3%
- inhibition ([3]; cisplatin combo, at 5 µM): -10.9%
- inhibition [3, 24]: -18.3%
- inhibition ([4]; at 0.5 µM): -14.6% (inactive)
- inhibition [4, 19]: 6.03%
- inhibition [4, 25]: -5.82%
- inhibition [4, 26]: -21.2%
- inhibition ([5]; at 0.5 µM): 2.93% (inactive)
- inhibition [5, 27]: -9.32%
- inhibition [5, 28]: -14.4%
- inhibition [5, 29]: 5.46%
- inhibition [5, 30]: -13.6%
- inhibition ([5]; single agent, at 5 µM): 0.754%
- inhibition ([6]; at 0.5 µM): -30.9% (inactive)
- inhibition [6, 31]: -25.3%
- inhibition [6, 32]: -55.1%
- inhibition ([7]; at 0.5 µM): 5.94% (inactive)
- inhibition [7, 33]: -6.25%
- inhibition [7, 34]: 23%
- inhibition ([8]; at 0.5 µM): 10.2% (inactive)
- inhibition [8, 35]: -3.32%
- inhibition [8, 36]: 13%
- inhibition ([9]; at 0.5 µM): -3.45% (inactive)
- inhibition [9, 25]: -13.5%
- inhibition [9, 26]: -4.17%
- inhibition ([10]; at 0.5 µM): 4.84% (inactive)
- inhibition [10, 37]: -2.01%
- inhibition [10, 38]: -13.2%
- inhibition [10, 39]: 5.45%
- inhibition [10, 40]: -2.11%
- inhibition [11, 41]: 9.22%
- inhibition ([11]; at 0.5 µM): 8.17% (inactive)
- inhibition [11, 42]: -16.8%
- inhibition ([12]; at 0.5 µM): 41.8% (inactive)
- inhibition [12, 43]: 31.3%
- inhibition [12, 44]: 43.3%
- inhibition ([13]; at 0.5 µM): -6.61% (inactive)
- inhibition [13, 45]: -27.5%
- inhibition ([13]; cisplatin combination, at 5 µM): 2.51%
- inhibition [13, 46]: -56.9%
- inhibition ([13]; single agent, at 5 µM): -15.2%
- inhibition ([14]; at 0.5 µM): -4.49% (inactive)
- inhibition ([14]; cisplatin combo, at 5 µM): 16.1%
- inhibition [14, 47]: -6.16%
- inhibition [14, 25]: 22.5%
- inhibition ([14]; single agent, at 5 µM): -14.1%
- inhibition ([15]; at 0.5 µM): -21.1% (inactive)
- inhibition [15, 22]: -27%
- inhibition [15, 23]: -20%
- inhibition ([15]; single agent, at 0.05 µM): 24.5%
- inhibition ([15]; single agent, at 5 µM): -45%

SMILES: CC(C)(O)[C@H]1CC[C@@](C)(C2[C@@H](O)C[C@@]3(C)[C@@H]4C[C@H](O)C5C(C)(C)[C@@H](O)CCC56CC46CC[C@]23C)O1 (stereo partly specified)
- inhibition [1, 16]: -20.9% (inactive)
- inhibition [1, 17]: -17.4%
- inhibition [1, 18]: 78.4%
- inhibition [1, 19]: -19.9%
- inhibition [1, 20]: -28%
- inhibition [1, 21]: -7.56%
- inhibition ([2]; BGB combo, at 5 µM): -24.9%
- inhibition ([2]; at 0.5 µM): 2.8% (inactive)
- inhibition ([2]; cisplatin combo, at 5 µM): -13.8%
- inhibition [2, 22]: -6.04%
- inhibition [2, 23]: 14.5%
- inhibition ([2]; single agent, at 5 µM): -12.8%
- inhibition ([3]; BGB IC20 combo, at 0.005 µM): -5.6%
- inhibition ([3]; BGB IC40 combo, at 0.005 µM): -12.2%
- inhibition ([3]; BGB IC40 combo, at 0.05 µM): -16.5%
- inhibition ([3]; at 0.5 µM): -16.2% (inactive)
- inhibition ([3]; cisplatin combo, at 0.05 µM): -22.4%
- inhibition ([3]; cisplatin combo, at 0.5 µM): -30.1%
- inhibition ([3]; cisplatin combo, at 5 µM): -15.7%
- inhibition [3, 24]: -12.4%
- inhibition ([4]; at 0.5 µM): -15.4% (inactive)
- inhibition [4, 19]: -5.25%
- inhibition [4, 25]: -36.6%
- inhibition [4, 26]: -6.73%
- inhibition ([5]; at 0.5 µM): -5.42% (inactive)
- inhibition [5, 27]: 4.96%
- inhibition [5, 28]: -8.72%
- inhibition [5, 29]: -17.2%
- inhibition [5, 30]: -11.8%
- inhibition ([5]; single agent, at 5 µM): 5.09%
- inhibition ([6]; at 0.5 µM): -14.8% (inactive)
- inhibition [6, 31]: -24.4%
- inhibition [6, 32]: -18.8%
- inhibition ([7]; at 0.5 µM): -9.5% (inactive)
- inhibition [7, 33]: -9.93%
- inhibition [7, 34]: -11.4%
- inhibition ([8]; at 0.5 µM): 0.78% (inactive)
- inhibition [8, 35]: -14.1%
- inhibition [8, 36]: -5.37%
- inhibition ([9]; at 0.5 µM): -6.35% (inactive)
- inhibition [9, 25]: -24.6%
- inhibition [9, 26]: -28.9%
- inhibition ([10]; at 0.5 µM): -12% (inactive)
- inhibition [10, 37]: -4.92%
- inhibition [10, 38]: -19.3%
- inhibition [10, 39]: -27.4%
- inhibition [10, 40]: -20.3%
- inhibition [11, 41]: 9.93%
- inhibition ([11]; at 0.5 µM): -4.21% (inactive)
- inhibition [11, 42]: 7.75%
- inhibition ([12]; at 0.5 µM): 0.26% (inactive)
- inhibition [12, 43]: 10.1%
- inhibition [12, 44]: -8.09%
- inhibition ([13]; at 0.5 µM): -8.31% (inactive)
- inhibition [13, 45]: -3.58%
- inhibition ([13]; cisplatin combination, at 5 µM): -121%
- inhibition [13, 46]: -25.1%
- inhibition ([13]; single agent, at 5 µM): -6.41%
- inhibition ([14]; at 0.5 µM): -30.6% (inactive)
- inhibition ([14]; cisplatin combo, at 5 µM): -6.31%
- inhibition [14, 47]: -14.5%
- inhibition [14, 25]: -79%
- inhibition ([14]; single agent, at 5 µM): -0.285%
- inhibition ([15]; at 0.5 µM): 8.92% (inactive)
- inhibition [15, 22]: -5.47%
- inhibition [15, 23]: 14.8%
- inhibition ([15]; single agent, at 0.05 µM): -11.3%
- inhibition ([15]; single agent, at 5 µM): -13%
